Screening data: PubChem BioAssay, several laboratories
PfHsp40 rescue = restores yeast growth despite PfHsp40 toxicity; S. cerevisiae expressing PfHsp40, growth rescue, ATP luminescence; growth rescue, % at 12.5 µM; actives 0.68% (n = 340,000); in the data active means growth rescue above about 28%, passing the limit was not always enough;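 further: yeast W303a lacking pdr1 and pdr3 grown in galactose medium; growth measured after three days at 30 °C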
BJeLR viability = kills HRASV12-expressing BJeLR cells | BJeLR (HRASV12) viability, CellTiter-Glo ATP luminescence, 48 h | inhibition, % (test concentration not listed) | actives 0.17% (n = 300,000) | AID 1554; in the data active means inhibition above about 50%
CCHFV vOTU inh = blocks the CCHF virus ovarian tumor domain protease. CCHFV vOTU protease, Pep-AMC fluorescence. inhibition, % at 11.5 µM. actives 0.55% (n = 370,000). AID 651958; in the data active means inhibition above about 30%; further: 0% = vehicle wells with enzyme and 100% = no enzyme wells
Sa RN4220 lethal = S. aureus RN4220 growth inhibition. AID 1259311. inhibition, % (concentration not given with the values). OD600, 16 h. actives 0.33% (n = 330,000); in the data active means inhibition above about 85%;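 further: plate controls were untreated cells for no effect and reference antibiotic for full effect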
Sa ugtP lethal = kills S. aureus RN4220 lacking UgtP; actives 0.54% (n = 330,000); growth inhibition, % (no concentration beside the values); S. aureus RN4220 ugtP deletion, OD600 growth, 16 h; in the data active means growth inhibition above about 68%;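 further: plate controls were untreated wells for no effect and antibiotic for full effect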
* marks the source's active call; other numbers are inactive results. Compounds with a hit are over-represented: about 1.6% of the library has one in this group of screens.

How did O=C1CC(c2ccccc2)c2cccc(F)c21 (stereo not drawn) do in these assays?
PfHsp40 rescue: 39*; BJeLR viability: 17; CCHFV vOTU inh: -14; Sa RN4220 lethal: 4; Sa ugtP lethal: 6

Results for S=C(Nc1ccc(Cl)c(Cl)c1)N1CCCC1 ?
PfHsp40 rescue: 0; BJeLR viability: 5; CCHFV vOTU inh: 9; Sa RN4220 lethal: 1; Sa ugtP lethal: 6

How did Oc1c(C(Nc2nccs2)c2ccc(C(F)(F)F)cc2)ccc2cccnc12 (stereo not drawn) do in these assays?
PfHsp40 rescue: 84*; BJeLR viability: 23; CCHFV vOTU inh: 1; Sa RN4220 lethal: 23; Sa ugtP lethal: 2

Results for COc1ccccc1-c1sc2cc3c(cc2c1-c1ccc(OCCN2CCCCC2)cc1)OCO3 ?
PfHsp40 rescue: 43*; CCHFV vOTU inh: 8; Sa RN4220 lethal: 0; Sa ugtP lethal: 12

How did Cc1ccc(NC(=S)NN=Cc2c(C)[nH]c3ccccc23)cc1 do in these assays?
Sa RN4220 lethal: 92*; Sa ugtP lethal: 88*

Results for Cc1cc(/C=N/n2c(COc3ccccc3C)nc3ccccc3c2=O)c(O)c([N+](=O)[O-])c1 ?
PfHsp40 rescue: 57*; BJeLR viability: -11; CCHFV vOTU inh: 0

Results for CSC1=NSC2=NC(=O)C(=Cc3coc4ccc(O)cc4c3=O)C(=N)N12 ?
Sa RN4220 lethal: 30; Sa ugtP lethal: -33

Results for N#C/C(=C\c1cccc(Oc2ccccc2)c1)C(=O)N1CCOCC1 ?
PfHsp40 rescue: 235*; BJeLR viability: 0; CCHFV vOTU inh: -4; Sa RN4220 lethal: 2; Sa ugtP lethal: 6

What do the screens show for `COc1ccc(C(=O)CC(=O)C(=O)Nc2cccc(F)c2)cc1`?
PfHsp40 rescue: 39*; BJeLR viability: 1; CCHFV vOTU inh: 19; Sa RN4220 lethal: 15; Sa ugtP lethal: 8

What do the screens show for `CCOC(=O)C(=NNc1ncnc2ccccc12)c1ccc(C)cc1`?
Sa RN4220 lethal: 4; Sa ugtP lethal: -4

What do the screens show for `O=C(OCC(=O)C12CC3CC(CC(C3)C1)C2)c1ccc(O)cc1`?
PfHsp40 rescue: 425*; CCHFV vOTU inh: 7; Sa RN4220 lethal: 0; Sa ugtP lethal: 5

How did COc1cc(OC)c(C2=NOC(C(=O)NCc3cccs3)C2)cc1Cl (stereo not drawn) do in these assays?
PfHsp40 rescue: 2; BJeLR viability: 63*; CCHFV vOTU inh: -5; Sa RN4220 lethal: 3; Sa ugtP lethal: 16

How did Cc1ccc2c(c1)C(=O)C(=O)N2c1ccc(Cl)cc1 do in these assays?
PfHsp40 rescue: 0; CCHFV vOTU inh: 5

Results for COc1cccc(-c2nc(OC(C)C)c3ccccc3n2)c1 ?
PfHsp40 rescue: 0; BJeLR viability: -2; CCHFV vOTU inh: 15; Sa RN4220 lethal: -15; Sa ugtP lethal: 94*

How did Cc1cc(N/N=C/c2c(O)ccc3ccccc23)nc(-c2ccccc2O)n1 do in these assays?
PfHsp40 rescue: -1; BJeLR viability: 18; CCHFV vOTU inh: -15

Results for Cc1nc2ccccc2c(=O)n1N=Cc1cn(-c2ccccc2)nc1-c1cccs1 ?
Sa RN4220 lethal: -5; Sa ugtP lethal: 13

What do the screens show for `c1cc2c3c(cccc3c1)NC1(CCCCCC1)N2`?
PfHsp40 rescue: -2; BJeLR viability: 1; CCHFV vOTU inh: 5; Sa RN4220 lethal: 2; Sa ugtP lethal: -23

What do the screens show for `COc1ccc(-c2ccc(/C=C3/C(=N)N4C(C)=CSC4=NC3=O)o2)c([N+](=O)[O-])c1`?
PfHsp40 rescue: 0; BJeLR viability: -20; CCHFV vOTU inh: -7; Sa RN4220 lethal: 6; Sa ugtP lethal: 98*

How did O=C(O)c1ccccc1C(=O)N1CCN(c2cccc(Cl)c2)CC1 do in these assays?
PfHsp40 rescue: 2; BJeLR viability: -5; CCHFV vOTU inh: 3; Sa RN4220 lethal: -7; Sa ugtP lethal: 6

Results for COc1cc(/C=C/[N+](=O)[O-])ccc1OC(=O)c1cc2ccccc2oc1=O ?
PfHsp40 rescue: 118*; BJeLR viability: 20; CCHFV vOTU inh: 5; Sa RN4220 lethal: 1; Sa ugtP lethal: -11

How did CCCOc1ccc(S(=O)(=O)n2cc(F)c(=O)[nH]c2=O)cc1 do in these assays?
PfHsp40 rescue: 162*; BJeLR viability: -6; CCHFV vOTU inh: 7; Sa RN4220 lethal: 20; Sa ugtP lethal: 18

Results for O=C(Nc1cccc(C(=O)O)c1)/C(=C\C=C\c1ccccc1)NC(=O)c1ccccc1 ?
PfHsp40 rescue: 0; BJeLR viability: 1; CCHFV vOTU inh: 13; Sa RN4220 lethal: 4; Sa ugtP lethal: 3

What do the screens show for `COc1ccc(NC(=O)C2=CC(c3ccco3)=NS(=O)(=O)N2C)cc1OC`?
PfHsp40 rescue: -1; BJeLR viability: -10; CCHFV vOTU inh: 17; Sa RN4220 lethal: 1; Sa ugtP lethal: 0

What do the screens show for `COc1ccc(-[n+]2c(C)cc(/C=C3\Sc4ccccc4N3C)cc2C)cc1`?
PfHsp40 rescue: inconclusive; BJeLR viability: 45; CCHFV vOTU inh: 28; Sa RN4220 lethal: 100*; Sa ugtP lethal: 100*

How did COC(=O)C1=C(C(=O)OC)[C@]2(C3CCCCNC(Cc4ccccc4)C(=O)N3Cc3ccccc3)C=CC1O2 (stereo partly drawn) do in these assays?
Sa RN4220 lethal: -3; Sa ugtP lethal: 16

How did CC(CC(=O)NCc1ccco1)=NNC(=O)Cc1ccc(Cl)cc1 do in these assays?
Sa RN4220 lethal: 11; Sa ugtP lethal: 9

How did O=C(N/N=C\c1c(O)ccc2ccccc12)c1ccc(S(=O)(=O)N2CCCCC2)cc1 do in these assays?
PfHsp40 rescue: 0; BJeLR viability: 77*; CCHFV vOTU inh: 1

How did O=C(NN=C(c1ccccc1)c1ccccn1)c1ccccc1 do in these assays?
PfHsp40 rescue: 44*; CCHFV vOTU inh: 10

How did CNCC(Cc1ccccc1)NCC(CC1CCCCC1)NCCCc1ccccc1 (stereo not drawn) do in these assays?
Sa RN4220 lethal: 85*; Sa ugtP lethal: 82

What do the screens show for `CCOC1OC(C(=O)Nc2ccccc2)=CC(c2cn(C(C)=O)c3ccccc23)C1CCCO` (stereo not drawn)?
Sa RN4220 lethal: 7; Sa ugtP lethal: -9

Results for CC(C)COc1ccc(CNC(=S)NCc2ccccc2)cc1 ?
PfHsp40 rescue: 51*; BJeLR viability: -7; CCHFV vOTU inh: -1; Sa RN4220 lethal: -2; Sa ugtP lethal: -14

What do the screens show for `CCOC(=O)CSc1nc2c(c(=O)n1-c1ccc(OC)cc1)SCC2`?
PfHsp40 rescue: -1; BJeLR viability: -4; CCHFV vOTU inh: 0; Sa RN4220 lethal: -4; Sa ugtP lethal: -3

What do the screens show for `C=C(C)Cc1c(C)c(C#N)c2[nH]c3ccccc3n2c1=O`?
PfHsp40 rescue: 131*; BJeLR viability: 2; CCHFV vOTU inh: -81; Sa RN4220 lethal: 72; Sa ugtP lethal: 61

How did COc1cccc(/C=N/Nc2nccnc2Cl)c1O do in these assays?
PfHsp40 rescue: 88*; BJeLR viability: 18; CCHFV vOTU inh: 9
